# Measured values published in PubChem BioAssay.
# Unmarked numbers belong to inactive results. Calls of active or inactive are those of the source. Cut-off read from the data, not from the text of the source, unless noted: active = inhibition above about 42%; inactive = the rest.
# How the values were obtained:
# [1] = StAR promoter reporter inhibitors, counter-screen for LRH-1 inverse agonist project, cell-based, luminescence, high throughput (AID 651611; in the data active = inhibition above about 28%); details: StAR promoter luciferase reporter counterscreen, at 3.6 µM, stronger effect = higher value
# [2] = target: Nuclear receptor subfamily 5 group A member 2 (Homo sapiens) (UniProt O00482); experiment: NR5A2 activity suppression in reporter cells – cell-based, luminescence, confirmation (AID 651613); details: cell-based LRH-1 luciferase reporter, inverse agonism; at 3.6 µM; stronger effect = higher value;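 note: HEK293T cells co-transfected with LRH-1 and StAR promoter luciferase reporter; 0% = vehicle wells and 100% = parental cells lacking receptor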
# Chain of Nuclear receptor subfamily 5 group A member 2 (Homo sapiens) (O00482 whole entry, looked up): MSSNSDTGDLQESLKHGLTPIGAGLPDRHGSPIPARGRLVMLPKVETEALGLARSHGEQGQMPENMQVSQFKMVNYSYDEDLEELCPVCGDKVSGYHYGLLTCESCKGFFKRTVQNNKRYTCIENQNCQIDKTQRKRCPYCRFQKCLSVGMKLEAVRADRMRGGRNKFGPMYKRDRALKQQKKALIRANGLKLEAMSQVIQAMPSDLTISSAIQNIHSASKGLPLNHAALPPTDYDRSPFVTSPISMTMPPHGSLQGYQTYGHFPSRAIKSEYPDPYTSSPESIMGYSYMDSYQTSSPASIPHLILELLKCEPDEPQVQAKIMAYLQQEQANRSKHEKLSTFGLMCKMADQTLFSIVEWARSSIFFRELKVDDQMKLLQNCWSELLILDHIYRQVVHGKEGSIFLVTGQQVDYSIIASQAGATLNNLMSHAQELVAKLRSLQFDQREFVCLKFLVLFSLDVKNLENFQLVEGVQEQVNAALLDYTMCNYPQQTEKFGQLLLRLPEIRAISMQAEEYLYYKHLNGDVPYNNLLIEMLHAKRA
# [3] = target: Steroidogenic factor 1 (Homo sapiens) (UniProt Q13285); experiment: inverse agonism at SF1 nuclear receptor – cell-based, luminescence, high throughput, counter-screen for LRH-1 inverse agonist project (AID 651614; in the data active = inhibition above about 44%;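 note: cells cotransfected with StAR promoter reporter and SF1 expression vector; 0% = vehicle on cells with receptor and 100% = vehicle on cells lacking receptor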); details: cell-based SF1 luciferase reporter, at 3.6 µM, stronger effect = higher value
# Chain of Steroidogenic factor 1 (Homo sapiens) (Q13285 whole entry, looked up, the tested form may be a part): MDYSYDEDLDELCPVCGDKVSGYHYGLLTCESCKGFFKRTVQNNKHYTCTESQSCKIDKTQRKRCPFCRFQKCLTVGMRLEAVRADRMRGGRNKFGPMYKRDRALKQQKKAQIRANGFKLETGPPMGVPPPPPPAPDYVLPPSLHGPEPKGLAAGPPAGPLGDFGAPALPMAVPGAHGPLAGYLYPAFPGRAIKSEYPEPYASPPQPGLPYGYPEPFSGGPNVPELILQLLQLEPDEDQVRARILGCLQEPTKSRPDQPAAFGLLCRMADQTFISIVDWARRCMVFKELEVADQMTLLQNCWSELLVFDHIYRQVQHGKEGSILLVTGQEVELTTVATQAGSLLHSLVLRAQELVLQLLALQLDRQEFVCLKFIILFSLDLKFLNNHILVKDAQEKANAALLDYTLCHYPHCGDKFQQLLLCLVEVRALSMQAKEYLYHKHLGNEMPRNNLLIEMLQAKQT
# [4] = compounds suppressing VP16-driven luciferase signal – cell-based, luminescence, high throughput, counter-screen for LRH-1 inverse agonist project (AID 651615; in the data active = inhibition above about 33%); details: Gal4-VP16 luciferase reporter cells, at 3.6 µM, stronger effect = higher value
SMILES,inhibition [1],inhibition [2],inhibition [3],inhibition [4]
Cc1cc(C)c2sc(NC(=O)c3ccc([N+](=O)[O-])o3)nc2c1,-1.04%,54.4% (active),53.5% (active),-7.08%
Nc1nc2ccc(Cl)cc2cc1C(=O)NCc1ccc(Oc2ccccc2)cc1,14.7%,54.2% (active),51.1% (active),45.7% (active)
COc1ccc(NS(=O)(=O)c2ccc(-c3coc(C)n3)cc2)cc1OC,15.6%,65.6% (active),64.7% (active),51.4% (active)
Oc1[nH]c2ccccc2c1N=NC(=S)N1CCOCC1,74.8% (active),78.3% (active),80% (active),55.2% (active)
Cc1cc(SC#N)cc(C)c1NC(=O)CCl,27.4%,52.8% (active),50.9% (active),-31.6%
Cc1csc(NC(=O)CSc2nc3[nH]c(=O)cc(O)c3s2)n1,15.2%,60.5% (active),68.1% (active),-21.4%
COc1cc(C(=O)Nc2ccccc2C(=O)Nc2ccccn2)cc(OC)c1OC,61.2% (active),45.9% (active),62.1% (active),-2.31%
CCOc1ccc(S(=O)(=O)Nc2cc(OC)ccc2OC)cc1,35.8% (active),54.4% (active),49.1% (active),22.6%
COc1cc2c(=O)[nH]c3cc([N+](=O)[O-])ccc3c2cc1[N+](=O)[O-],-3.92%,64.6% (active),56.6% (active),-22.2%
COCC(=O)NC1CCN(CC(=O)Nc2ccc(OC)cc2[N+](=O)[O-])CC1,14.2%,60.2% (active),60.8% (active),-2.25%
CC(=O)c1ccc(OC(C)C(=O)OCC(=O)NCCc2ccccc2)cc1 (stereo unspecified),-2.97%,47.1% (active),40.7%,7.05%
CCCc1cc(=O)oc2cc(OCC(=O)NCCc3c[nH]c4ccc(OC)cc34)ccc12,6.12%,28.9%,40.4%,-23.9%
O=C(c1ccc(Cl)cc1)N1CCCCC(Cl)C1=O (stereo unspecified),20.5%,56.1% (active),57.2% (active),1.69%
Oc1ccccc1-c1nc(NCC2CCCO2)c2ccccc2n1 (stereo unspecified),26.3%,66.2% (active),58% (active),-8%
O=C(COC(=O)Cc1ccccc1[N+](=O)[O-])NCc1ccc(Cl)cc1,11.3%,37.2%,34.4%,-5.74%
CC(=O)Nc1cc(-c2cccc(N)c2)cn2c(-c3ccc(C(C)=O)cc3)cnc12,19.6%,33.4%,36.5%,-13.4%
COc1ccccc1NC(=O)CN1CCN(CC(=O)Nc2ccc(S(N)(=O)=O)cc2)CC1,19.1%,49.8% (active),47.7% (active),-15.6%
CN(C)c1ccc(CN(C(=O)C2COc3ccccc3O2)C2CCS(=O)(=O)C2)cc1 (stereo unspecified),3.73%,35.1%,39.1%,1.92%
CCOC(=O)N1CCN(C(=O)CSc2nc3c([nH]c4ccccc43)c(=O)n2CC)CC1,36.3% (active),63.7% (active),55.8% (active),-25.2%
CC(=O)Nc1ccc(NC(=O)CSc2nnc(NC(=O)C3CC3)s2)cc1,1.23%,49.6% (active),48.2% (active),-1.05%
Cc1cccc(NC(=O)COC(=O)CN2C(=O)c3ccccc3C2=O)c1C,7.19%,51% (active),47.8% (active),-15%
CCOC(=O)c1ccc(N=Cc2cnc(N)nc2N)cc1,-7.89%,-2.86%,7.7%,3.32%
COc1cc2c(cc1OC)C(c1ccc(-c3ccc(Cl)cc3Cl)o1)=NCC2,36.4% (active),58.4% (active),61% (active),62.5% (active)
Cc1ccc(-c2cc(NC=O)c3ncc(-c4cnn(C)c4)n3c2)cc1,50.1% (active),52% (active),64.3% (active),-13.8%
